Measurements reported in PubChem BioAssay.
Active and inactive are the calls of the source.

assay: yeast growth modulation, basal conditions, primary screen, YJM789 clinical isolate, OD600, 24 h (AID 1089);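 further: growth of clinical yeast isolate S. cerevisiae YJM 789 seeded 1000 cells per well; test concentration not given here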; conditions: S. cerevisiae YJM789 growth, higher = more signal, called active from +8 up or from −8 down

| SMILES | z-score |
| --- | --- |
| COc1ccc([Si](C)(C)[C@H]2[C@H](CC(=O)N3CCC[C@H]3CO)O[C@@]3(C(=O)N(Cc4cccc(N5C(=O)COc6ccccc65)c4)c4ccccc43)[C@@H]2C)cc1 | -2.58 (inactive) |
| CC(=O)OC[C@H]1O[C@H](C#CCCCc2ccccc2)C=C[C@@H]1OC(C)=O | 0.458 (inactive) |
| CC(C)[C@H](NC(=O)OC(C)(C)C)[C@@H](O)CC(=O)OC(C)(C)C | -0.0351 (inactive) |
| COCCCNC(=O)[C@]1(CCC(=O)OC(C)(C)C)N=C(c2ccc(OCCCO)cc2)O[C@@H]1c1ccccc1N=[N+]=[N-] | -0.376 (inactive) |
| C[C@@H]1C=CCC(=O)OC[C@H](C)C(=O)N[C@@H](C)C(=O)OC1 | 0.664 (inactive) |
| COC(=O)[C@@]1(Cc2ccc(F)cc2)[C@H]2c3cc(C(=O)N(C)C)n(Cc4ccc(OC)c(OC)c4)c3C[C@H]2CN1C(=O)c1ccccc1 | 0.0573 (inactive) |
| CCCCCN1CC=CC23O[C@@H]4C=CCOC(=O)[C@@H]4[C@H]2C(=O)N(CCCCCCO)[C@@H]3C1=O (stereo not given in full) | -0.44 (inactive) |
| COc1ccc(O[C@H]2C=C[C@@H](c3ccccc3)O[C@@H]2COC(=O)CCC(C)=NO[C@H](C)c2cn([C@@H]3COC[C@H]3O)nn2)cc1 | -0.88 (inactive) |
| C#C[C@@H]1Oc2ccccc2S(=O)(=O)N2CCC[C@H]12 | -0.0284 (inactive) |
| CC(C)(C)OC(=O)CC[C@]1(C(N)=O)COC(c2ccc(OCCCO)cc2)=N1 | 0.0433 (inactive) |
| COc1ccc(O[C@H]2C=C[C@@H](c3ccccc3)O[C@@H]2COC(=O)CCC(C)=NOC[C@@H](C)[C@H](OCc2ccccc2)C(C)C)cc1 | 0.122 (inactive) |
| Cc1ccc(F)cc1S(=O)(=O)N[C@@H]1CCN(Cc2ccc(CC(C)C)cc2)C1 | -25.8 (active) |
| CCc1cc2c(nc1CC)CCN(CCC(C)=NOC(C)CN1CCCc3nc(C)c(C)cc31)C2 (stereo not given) | -2.1 (inactive) |
| Cc1ccc(S(=O)(=O)N[C@@H]2COC(=O)[C@H](C)COC(=O)CC=C[C@H]2C)cc1 | 1.4 (inactive) |
| O=C1C[C@@H](O)[C@@H](O)[C@@H]2[C@@H]3C(=O)N(Cc4ccc5c(c4)OCO5)C(=O)[C@@H]3CC[C@@H]12 | 0.489 (inactive) |
| CN1C(=O)[C@@]2(CCC(=O)OC(C)(C)C)N=C(c3ccc(OCCCO)cc3)O[C@H]2c2ccccc21 | -1.08 (inactive) |
| COCCOC(=O)N1C(=O)[C@@]2(c3cc(C#CC4(O)CCCCCC4)ccc31)[C@H](C(=O)N1CCN(c3ncccn3)CC1)[C@H]1C(=O)O[C@H](c3ccccc3)[C@H](c3ccccc3)N1[C@@H]2c1ccc(OCCO)cc1 | 2.12 (inactive) |
| CCOC(=O)[C@H](CC(C)C)NC(=O)CCC1CC(OC(=O)NCc2cccc3ccccc23)CC2(CCCC(COC(=O)NCCc3ccccc3OC)O2)O1 (stereo not given in full) | -0.133 (inactive) |

| SMILES | z-score |
| --- | --- |
| COC(=O)[C@H](C)NC(=O)CCC1CC(OC(=O)NCc2cccc3ccccc23)CC2(CCCC(COC(=O)NCCc3ccc(Cl)cc3)O2)O1 (stereo not given in full) | -0.915 (inactive) |
| O[C@@H](Cc1ccccc1)[C@H]1C2C=CCCC(c3ccccc3)=C2CN1Cc1cccc(Cl)c1 (stereo not given in full) | -0.122 (inactive) |
| O=C1[C@H]2[C@H]3[C@H](O)[C@H](O)CC(=NO[C@@H]4O[C@H](CO)[C@@H](O)[C@H](O)[C@H]4O)[C@@H]3CC[C@H]2C(=O)N1Cc1ccccc1 | -0.3 (inactive) |
| COCCOC(=O)N1C(=O)[C@@]2(c3cc(C#CCNC(N)=O)ccc31)[C@H](c1ccccc1OCCO)N1[C@H](c3ccccc3)[C@H](c3ccccc3)OC(=O)[C@H]1[C@@H]2C(=O)N1CCN(c2ncccn2)CC1 | -0.0197 (inactive) |
| O=C1[C@H]2[C@H]3[C@H](O)[C@H](O)CC(=NO[C@@H]4O[C@H](CO)[C@@H](O)[C@H](O)[C@H]4O)[C@H]3CC[C@H]2C(=O)N1Cc1ccccc1 | -0.509 (inactive) |
| CC(C)(C)N1C(=O)[C@H]2[C@H]3[C@H](O)[C@H](O)CC(=NO[C@@H]4O[C@H](CO)[C@@H](O)[C@H](O)[C@H]4O)[C@@H]3CC[C@H]2C1=O | -0.233 (inactive) |
| O=C1[C@H]2[C@H]3[C@H](O)[C@H](O)CC(=NO[C@@H]4O[C@H](CO)[C@@H](O)[C@H](O)[C@H]4O)[C@H]3CC[C@H]2C(=O)N1C1CCCCC1 | -0.546 (inactive) |
| CC[C@@H](c1ccccc1)n1c(=O)n2n(c1=O)[C@H]1[C@H](O)[C@@H]3O[C@@H]3C(=NOCC(C)C)[C@H]1CC2 | 1.3 (inactive) |
| CCCC[C@@H](O)C1=C(C)C[C@H]2C(=O)N(Cc3ccccc3)C(=O)[C@H]2[C@H]1CO | -0.812 (inactive) |
| CC(C)=C1C(=O)C(c2ccccc2)=C2CN3C(=O)N(CCc4ccccc4)C(=O)[C@]3(Cc3ccc(F)cc3)[C@H]21 | -0.129 (inactive) |
| N#Cc1ccc(NN2C(C(O)c3cc(C(F)(F)F)cc(C(F)(F)F)c3)C=CC3C(=O)N(c4ccccc4)C(=O)C32)cc1 (stereo not given) | 0.628 (inactive) |
| [N-]=[N+]=NCc1ccccc1[C@@H]1OC(c2ccc(OCCCO)cc2)=N[C@]1(Cc1ccccc1)C(=O)N1CCOCC1 | -0.655 (inactive) |
| CC(CCN1CCCCc2nc(C)c(C)cc21)=NOC(C)CN1CCCCc2nc(C)c(C)cc21 (stereo not given) | -1.32 (inactive) |
| O=C(NN=C1C[C@@H](O)[C@@H](O)[C@@H]2[C@@H]3C(=O)N(c4cccc(Oc5ccccc5)c4)C(=O)[C@@H]3CC[C@H]12)OCc1ccccc1 | 0.686 (inactive) |
| CCOC(=O)CCN1C(=O)[C@H]2[C@H]3[C@H](O)[C@H](O)CC(=O)[C@H]3CC[C@H]2C1=O | 0.184 (inactive) |
| O=C1O[C@@H](c2ccccc2)[C@@H](c2ccccc2)N2[C@@H](c3ccc(OCCO)cc3)[C@]3(C(=O)Nc4ccc(C#CCCO)cc43)[C@@H](C(=O)N3CCCCCCC3)[C@H]12 | 1.15 (inactive) |
| c1ccc(C2NCCc3c2[nH]c2ccccc32)cc1 (stereo not given) | -0.272 (inactive) |
